In the library only some 2.9% were active in any assay of this set; here they are far more common.
Wnt bcat act: activates Wnt/beta-catenin signaling in a reporter cell assay; activator, plate reader; activation, % at 9.35 µM; 300,000 compounds, 1.2% hits; AID 743398; in the data active = activation above about 30%, passing the limit was not always enough; inconclusive = no clear call, values can overlap the other calls;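 note: 0% = neutral control wells and 100% = positive control wells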
NSD2 inh: inhibitors of human histone methyltransferase NSD2 | NSD2 peptide methylation, AlphaScreen, 120 min | inhibition, % at 12.5 µM | 310,000 compounds, 0.54% hits | AID 743445; in the data active = inhibition above about 50%
MITF TRPM1 HTS: MITF TRPM1 promoter activation in melanoma cells. SK-MEL-5 TRPM1-promoter luciferase, 24 h; % of positive control, neutral wells = 0. activation, % at 12.5 µM. 300,000 compounds, 0.75% hits;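 active = mean activation of at least 80% with every replicate also reaching 80%; inconclusive = mean reaches 80% but some replicate falls short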;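 note: 0% = neutral control wells and 100% = parthenolide positive control wells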
N-glyco inh: N-linked glycosylation inhibition; D54 ERlucT glycosylation luciferase reporter, 24 h; percent of 100 nM tunicamycin response; reporter increase, % at 12.5 µM; 360,000 compounds, 0.23% hits;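 active = mean luciferase reporter signal, scaled so untreated is 0 and the glycosylation-blocking control 100, at or above a set limit in every replicate; inconclusive = mean reaches the limit but not every replicate does; inactive = mean below the limit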;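 note: luciferase carries N-glycosylation sites so blocking glycosylation raises the light; 0% = median of neutral control wells and 100% = median of 100 nM tunicamycin wells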
TRPM1 prom inh: reduces MITF-dependent TRPM1 promoter luciferase signal. SK-MEL-5 TRPM1 promoter luciferase, 24 h. inhibition, % at 12.5 µM. 330,000 compounds, 0.83% hits. AID 488899;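 active = mean inhibition across replicates of 60% or more, whatever share of single replicates reaches that level; inconclusive = some that reach 60%, reason not given; inactive = mean inhibition across replicates below 60%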
PfHsp90 set2: growth inhibition of yeast expressing Plasmodium Hsp90; AID 504621; 310,000 compounds, 0.32% hits; inhibition, % at 9.4 µM; S. cerevisiae expressing PfHsp90, BacTiter-Glo ATP, 48 h; yeast lacking PDR1 and PDR3 efflux regulators;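 active = every replicate shows inhibition above about 80%, whatever the replicate mean, limit read from the data; inconclusive = mean inhibition reaches the set limit but some replicate falls short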;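 note: 0% = DMSO neutral controls and 100% = 20 µM radicicol positive controls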
AlphaScreen art: AlphaScreen assay artifact in NSD2 counter-screen; AC35, µM (series often up to 10 µM), for inactives: at the top dose activity change, negative = signal loss; AlphaScreen artifact counterscreen, preloaded methylated H4 peptide; shares compounds with NSD2 inh; 1,500 compounds, 9.4% hits; call rule not given here
An asterisk follows results filed as active; u = inconclusive; x = no result given.

SMILES	Wnt bcat act	NSD2 inh	MITF TRPM1 HTS	N-glyco inh	TRPM1 prom inh	PfHsp90 set2	AlphaScreen art
COC(=O)c1ccc(-c2ccc(C(c3c(C)[nH][nH]c3=O)c3c(C)[nH][nH]c3=O)o2)cc1	-5	53*	-44	4	43	7	-1%
COc1cc(C(=O)NC(C)c2ccc3ccccc3c2)cc(Cl)c1O (stereo unspecified)	-2	74*	-12	0	12	-25	-2%
N/C(=N\OC(=O)c1ccccc1Br)c1ccc([N+](=O)[O-])cc1	7	9	x	1	-53	-36	x
Nc1[nH]c(C(=O)c2ccc(Br)cc2)c(-c2ccc(Cl)cc2Cl)c1C(=O)NCCc1c[nH]c2ccccc12	11	x	x	x	x	x	x
O=c1c2ccccc2nnn1CSc1nc2ccccc2c(=O)n1CCCO	-3	52*	8	-2	-8	5	1%
CCCc1cc(=O)n(-c2nc3ccccc3s2)[nH]1	3	79*	1	-1	-14	-34	1%
O=c1cc(O)c(-c2ccc(Cl)cc2)c(Cl)[nH]1	2	0	-17	4	16	24	x
CN1CCCCC(NC(=O)CSc2ccccc2)C1=O (stereo unspecified)	10	x	x	x	x	x	x
COc1ccc(NC2CCCN(C(=O)c3ccc(C)c(N4CCNC4=O)c3)C2)cc1 (stereo unspecified)	-1	6	2	2	0	-3	x
CC(=O)c1cccc(NC(=O)CC2CCCC2)c1	0	53*	-6	2	0	-11	-3%
O=C(Nc1ccccn1)c1ccc2c(=O)n3c(nc2c1)CCCCC3	u	61*	14	-11	-12	-10	-1%
Cc1cccn2cc(-c3ccccc3)nc12	x	-4	38	-10	-36	-23	x
O=C(Nc1ccc(OC(F)(F)F)cc1)c1ccc(-n2cncn2)nc1	-3	-2	1	-1	4	7	x
COc1ccc(C(=O)c2ccc(OC)c(OC)c2)cc1OC	-5	20	3	0	0	-2	x
COc1ccc(-c2c[n+]3c(n2-c2ccc(C)cc2)CCCCC3)cc1	-1	1	x	1	51	2	x
CC(C)NS(=O)(=O)c1ccc(CCC(=O)NCc2ccncc2)cc1	-1	-2	-3	-1	1	-19	x
CC(=O)Oc1cccc2c1C(=O)C1CC=CC(OC(C)=O)C1C2=O (stereo unspecified)	0	69*	1	12	-1	-46	8µM*
O=C(COc1ccccc1O)NCCN1CCOCC1	0	52*	-7	-2	11	-24	2%
COc1ccc(CCCc2n[nH]c(=S)n2C)cc1C	0	52*	-5	4	5	1	-2%
Cn1c(=O)cc2c3c(c(N4CCCCC4)ccc31)C(=O)c1ccccc1-2	0	71*	x	28*	x	x	7.8µM*
NC(=O)[C@@H]1CCCN1C(=O)[C@H](CCc1ccccc1)NC(=O)[C@H]1O[C@@H](n2cnc3c(N)ncnc32)[C@H](O)[C@@H]1O	-3	x	x	x	x	x	x
COc1ccc(C2N(C(=O)C(F)(F)F)C(C)CN2S(=O)(=O)c2ccc(C)cc2)cc1 (stereo unspecified)	0	86*	-23	0	21	12	1%
COCCN(C(=O)CCC(=O)Nc1cc(C)on1)C(C(=O)NC(C)(C)C)c1ccccc1Cl (stereo unspecified)	-1	140*	-4	-2	7	-108	-6%
CCOc1cccc2sc(N(CCN(C)C)C(=O)/C=C/c3cccs3)nc12	x	4	-10	11	12	3	x
Cc1ccc(N2C(=O)C(Cl)=C(N3CCCCCC3)C2=O)c(C)c1	4	-10	2	-9	-3	-10	x
SMILES	Wnt bcat act	NSD2 inh	MITF TRPM1 HTS	N-glyco inh	TRPM1 prom inh	PfHsp90 set2	AlphaScreen art
CCCCCCCCn1cnc2c(N)c(C)c(C)cc21	-2	76*	10	3	-2	17	-5%
C/C(=N\NC(=O)COc1ccccc1-c1ccccc1)c1cccnc1	0	1	5	-1	-2	2	x
O=C(NC1CCN(S(=O)(=O)c2ccc(Cl)cc2)CC1)c1cccnc1	-1	28	-1	3	1	1	x
O=C(O)c1ccc(COc2ccc(CO)cc2Cl)cc1	21	2	36	-3	-36	-11	x
Oc1cccc(/C=N/NC(=S)Nc2cccnc2)c1O	x	79*	-7	-3	6	-16	-6%
COC(=O)N1Cc2ccnnc2CC1c1ccccc1-c1ccccc1 (stereo unspecified)	1	x	x	x	x	x	x
Nc1c(C(=O)NCC2CCCO2)c2nc3ccccc3nc2n1-c1ccccc1 (stereo unspecified)	x	-19	6	-8	-6	x	x
C=CCn1c(Cc2cccs2)nnc1SCC(=O)Nc1ccc2c(c1)OCO2	x	1	x	x	x	x	x
S=C(Nc1cccnc1)Nc1cccc2cnccc12	4	108*	-7	10	8	-3	2%
CCOc1ccc(NC(=O)CC2C(=O)N(c3ccc(OCC)cc3)C(=S)N2C2CC2)cc1 (stereo unspecified)	0	6	-2	2	4	14	x
Cc1ccc2c(c1)C1NC(=S)NC(C)(O2)C1C(=O)Nc1ccc(Cl)cc1 (stereo unspecified)	x	-2	-10	2	11	-28	x
CC(=O)N1CCN(Cc2nc3cc(NC(=O)Cn4nc(C)c5ccccc5c4=O)ccc3n2C)CC1	x	60*	14	2	-14	8	3%
O=C(c1ccccc1)N1CCN(CC(O)COc2ccc(Br)cc2)CC1 (stereo unspecified)	1	-2	x	-1	10	9	x
CCNC(=O)n1nccc1C(C)Oc1ccccc1 (stereo unspecified)	-3	-3	11	-1	-10	-4	x
CC1CCCCC1NC(=O)COC(=O)c1ccc([N+](=O)[O-])o1 (stereo unspecified)	-1	x	-8	1	9	-13	x
CC(=O)c1cccc(NC(=O)c2csc(-n3nc(C)cc3C(F)(F)F)n2)c1	x	125*	8	1	-4	x	1%
CC1CCCCN1C(=O)CCNC(=O)Cn1cnc2ccccc2c1=O (stereo unspecified)	1	94*	-4	2	12	16	1%
COc1ccc(-c2csc(N3C(=O)CNC3=S)n2)cc1	21	-1	0	-18	2	-36	x
Nc1ccc2c(O)cc(S(=O)(=O)O)cc2c1	-5	80*	-11	-1	11	-21	-21%
N=c1c(C(=O)NCc2ccco2)cc2c(=O)n3ccccc3nc2n1C1CCCC1	-4	66*	-11	5	11	6	1%

Compound activity (PubChem BioAssay)
